{"source": "PubChem BioAssay (NCATS)", "note": "Records with an inconclusive call do not appear. Active and inactive are the calls of the source. The call rests on the fitted dose curve; in most records, active means well fitted inhibition curve with a large enough effect; inconclusive means small, poorly fitted or top-dose-only effect; inactive means no such curve, though single readings can be large or run the other way. Potency means the concentration at half of the fitted maximal effect.", "data": [{"target": "Furin (Homo sapiens) (UniProt P09958)", "sequence (P09958 whole entry, looked up)": "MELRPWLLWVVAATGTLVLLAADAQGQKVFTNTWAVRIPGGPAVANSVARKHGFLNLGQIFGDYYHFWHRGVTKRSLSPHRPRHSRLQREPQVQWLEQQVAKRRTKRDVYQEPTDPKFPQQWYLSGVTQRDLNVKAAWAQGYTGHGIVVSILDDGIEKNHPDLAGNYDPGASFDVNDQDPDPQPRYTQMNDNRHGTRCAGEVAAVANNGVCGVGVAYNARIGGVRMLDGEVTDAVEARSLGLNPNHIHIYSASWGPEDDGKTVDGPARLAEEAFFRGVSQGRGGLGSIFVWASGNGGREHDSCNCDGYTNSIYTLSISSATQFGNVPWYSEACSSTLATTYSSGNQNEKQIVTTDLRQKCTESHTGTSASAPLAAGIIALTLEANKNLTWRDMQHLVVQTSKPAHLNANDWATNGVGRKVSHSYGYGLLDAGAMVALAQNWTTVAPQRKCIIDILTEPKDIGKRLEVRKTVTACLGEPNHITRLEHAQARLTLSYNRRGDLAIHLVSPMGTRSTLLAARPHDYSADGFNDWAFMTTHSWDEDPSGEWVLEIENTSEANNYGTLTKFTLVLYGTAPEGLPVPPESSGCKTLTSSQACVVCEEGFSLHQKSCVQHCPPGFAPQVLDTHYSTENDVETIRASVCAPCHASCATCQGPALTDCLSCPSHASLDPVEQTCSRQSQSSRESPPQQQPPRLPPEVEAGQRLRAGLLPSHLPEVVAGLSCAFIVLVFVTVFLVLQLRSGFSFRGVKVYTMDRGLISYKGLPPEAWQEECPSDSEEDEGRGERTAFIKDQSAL", "experiment": "Furin counterscreen qHTS for Zika virus inhibitors (AID 1347149); further: nearly all actives have a fitted effect of over 70% in size;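 on activity change, negative = inhibition: purified recombinant full-length human furin enzyme at 5 nM; fluorescence gain from furin cutting a BOC-RVRR-AMC peptide substrate over 15 min; top concentration of the series differs between compounds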", "details": "furin enzymatic counterscreen, fluorogenic substrate; series mostly up to 57.5 µM", "text": "Avindra Nath, Ph.D., National Institute of Neurological Disorders and Stroke (NINDS), Bethesda, MD\nRadhakrishnan Padmanabhan, Ph.D., Georgetown University (GU), Washington D.C.\nZika Virus causes congenital defects, including microcephaly and is associated with Guillain-Barre syndrome, eningoencephalitis and myelitis in infected adult. […] Using a target-based approach, we hope to establish a screening paradigm to uncover novel, cell-active NS2B-NS3 protease (Zika Virus) specific inhibitors from NCATS' collection of small molecules using qHTS.\nFour assay panel was created to identify potential Zika Virus inhibitors. Namely, (1) GU unlinked NS2B-NS3 AMC tagged protease qHTS, (2) GU unlinked NS2B-NS3 Rhodamine tagged protease qHTS, (3) NINDS linked NS2B-NS3 AMC tagged protease qHTS, (4) NINDS linked NS2B-NS3 Rhodamine tagged protease qHTS. Active compounds were re-acquired and re-screened to confirm inhibition. Inhibitors were further screened against various confirmatory and counterscreens in dose response format.\nEarly Translation Branch (ETB)\nNational Center for Advancing Translational Sciences (NCATS), Rockville, MD\nNational Institute of Health (NIH), Bethesda, Maryland\n1536-well Furin BOC-RVRR-AMC Protocol:\nHuman recombinant Furin Serine Protease was purchased from Peprotech (catalog #450-47; full length; Rocky Hill, NJ). Briefly, 3 microL of enzyme (final concentrations of 5 nM), in assay buffer (100 mM HEPES pH 7.0, 1 mM CaCl2 with 0.01% Triton X-100) were dispensed into a 1,536-well solid-bottom black plate (Greiner Bio One, Monroe, NC). Twenty-three nL of compounds (final concentration range 7.28 nM to 114 microM) or control Furin Inhibitor I (Dec-RVKR-CMK; final concentration range 0.248 nM to 8.12 microM) were transferred via Wako Pin-tool (Wako Automation, Richmond, VA). Samples were incubated (RT, protected from light) for 15 minutes followed by a 1 microL substrate addition of BOC-RVRR-AMC (final concentration of 2 microM; Km = ~15 muM90). Plates were then read immediately on a ViewLux High-throughput CCD imager (PerkinElmer, Waltham, MA) equipped with standard UV fluorescence optics (340(30) nm excitation, 450(20) nm emission), then incubated (37C, protected from light) for 15 or 30 minutes (~9% conversion). The change in fluorescence intensity over the 15-minute reaction period was normalized against no-inhibitor and no-enzyme controls and the resulting percent inhibition data were fitted to a 4-parameter Hill equation. Furin Inhibitor I was used as intraplate control.", "values": [{"smiles": "O=C(Nc1ccccc1)Nc1ccc(-c2ccc(C(=O)[C@H]3CCC[C@H]3C(=O)O)cc2)cc1", "Potency": "34 µM (active)"}, {"smiles": "N#CC1(c2cccc(C(=O)Nc3cc(Oc4ccc5nc(NC(=O)C6CC6)sc5n4)ccc3F)c2Cl)CC1", "Potency": "inactive"}, {"smiles": "O=C(Nc1cccc2c(=O)cc(-c3nn[nH]n3)oc12)c1ccc(OCCCCc2ccccc2)cc1", "Potency": "30.4 µM (active)"}, {"smiles": "CCCCOCCOc1nc(-c2ccc(C(=O)O)c(F)c2)sc1C", "Potency": "12.1 µM (active)"}, {"smiles": "CC(C)c1onc(-c2c(Cl)cccc2Cl)c1COc1ccc(C=Cc2cccc(C(=O)O)c2)c(Cl)c1", "Potency": "30.4 µM (active)"}, {"smiles": "Fc1ccc(C(c2ccc(F)cc2)N2CCN(CC=Cc3ccccc3)CC2)cc1", "Potency": "inactive"}, {"smiles": "O=C1Nc2ccc(I)cc2C1=Cc1cc(Br)c(O)c(Br)c1", "Potency": "inactive"}, {"smiles": "CCCCC[C@H](O)C=C[C@H]1[C@H](O)CC(=O)[C@H]1CCCCCCC(=O)O", "Potency": "inactive"}, {"smiles": "O=S(=O)(O)c1ccc2cc(N=Nc3cc(S(=O)(=O)O)c4cccnc4c3O)ccc2c1", "Potency": "inactive"}, {"smiles": "OC(c1cc(C(F)(F)F)nc2c(C(F)(F)F)cccc12)C1CCCCN1", "note": "(configuration not stated)", "Potency": "0.961 µM (active)"}, {"smiles": "CCOC(=O)[C@H](CCc1ccccc1)N[C@@H](C)C(=O)N1CCCC1C(=O)O", "note": "(some centres not stated)", "Potency": "inactive"}, {"smiles": "c1cc(OCCN2CCCCC2)cc(-c2n[nH]c3ccc(-c4ncn[nH]4)cc23)c1", "Potency": "21.5 µM (active)"}, {"smiles": "O=c1cc(-c2ccc(O)c(O)c2)oc2cc(O)cc(O)c12", "Potency": "inactive"}, {"smiles": "COc1ccc(-c2ccc3ncc4c(c3c2)n(-c2ccc(N3CCNCC3)c(C(F)(F)F)c2)c(=O)n4C)cn1", "activity change, negative = inhibition": "-10.9% [at 5.45 µM] (inactive)"}, {"smiles": "COc1cc(Cl)cn2c(-c3cccc(NC4CNC4)n3)cnc12", "Potency": "27.1 µM (active)"}, {"smiles": "CC[C@H](C)n1cc(C)c2c(C(=O)NCc3c(C)cc(C)[nH]c3=O)cc(-c3ccc(N4CCNCC4)nc3)cc21", "Potency": "27 µM (active)"}, {"smiles": "O=C(O)Cc1cccc(OCCCN(Cc2cccc(C(F)(F)F)c2Cl)CC(c2ccccc2)c2ccccc2)c1", "Potency": "7.62 µM (active)"}]}]}
